Values joined by “and” are separate entries in the source; they are usually repeats but may differ in a detail not shown here. Equal entries are not always repeated. Structures can show the parent of a compound that is named as a salt. Hit rate of the full screen: of about 5,800 compounds, about 620 (11%) showed activity.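 The calls were made as follows: active = score above a cut-off or among the top three wells of a plate; in these data no inactive exceeds 0.85.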 For the sample, actives were picked, then their nearest neighbours and some compounds at random.
Tested on: primary human hepatic stellate cells (donor 1)
Assay: scaled lipid accumulation score (0 = DMSO-like, 1 = nortriptyline-like); higher = stronger HSC inactivation (lipid re-accumulation), active = hit call of the paper
Settings: 48 h
[1] = library stock concentration: 10 mM
[2] = library stock concentration: 1 mM
[3] = library stock concentration: 3.33 mM

CCS(=O)(=O)N(C)[C@H]1c2cc(C#N)ccc2OC(C)(C)[C@@H]1O [(-)-[3R,4S]-Chromanol 293B]
scaled lipid accumulation score [1]: 0.037 (inactive)

NC(CCC(=O)NC(CSN=O)C(=O)NCC(=O)O)C(=O)O [S-Nitroso-L-glutathione]
scaled lipid accumulation score [2]: 0.026 (inactive)

CNS(=O)(=O)c1ccc(NC(=O)c2ccccc2C(=O)O)cc1 [Phthalysulfathiazole]
scaled lipid accumulation score (library stock concentration: 4.8 mM): ≤ 0 (inactive)

N[C@@H](CO)c1ccccc1 [(R)-(-)-2-Phenylglycinol]
scaled lipid accumulation score [2]: ≤ 0 (inactive)

O=C1c2cccc(O)c2C(=O)c2c(O)cccc21 [Danthron]
scaled lipid accumulation score (library stock concentration: 8.3 mM): 0.038 (inactive)

O=C1C(SCCO)=C(SCCO)C(=O)c2ccccc21 [listing 1 of 3 here]
scaled lipid accumulation score [1]: 0.156 (inactive)

O=C1C(SCCO)=C(SCCO)C(=O)c2ccccc21 [listing 2 of 3 here]
scaled lipid accumulation score [1]: 1.2 (active)

O=C1C(SCCO)=C(SCCO)C(=O)c2ccccc21 [listing 3 of 3 here]
scaled lipid accumulation score (library stock concentration: 16.1 mM): 1.05 (active)

CCN(c1ccccc1)c1cc(=NC)n(C)c(C)n1
scaled lipid accumulation score [1]: ≤ 0 (inactive)

CN(C)CCCCCCOc1ccc(-n2ccnc2)cc1
scaled lipid accumulation score [2]: 0.054 (inactive) and 0.003 (inactive)

NC(N)=N[C@@H](CCC(=O)O)C(=O)O [.alpha.-Guanidinoglutaric Acid]
scaled lipid accumulation score [2]: ≤ 0 (inactive)

NC(N)=N[C@@H](CCC(=O)O)C(=O)O [alpha-Guanidinoglutaric acid]
scaled lipid accumulation score [1]: ≤ -0.007 (inactive)

O=C(Nc1cccc(C(F)(F)F)c1)Nc1cc(S(=O)(=O)NC2CC2)ccc1-c1ccsc1
scaled lipid accumulation score [3]: 0.022 (inactive) | scaled lipid accumulation score [1]: 0.632 (inactive)

OC(CC1c2ccccc2-c2cncn21)C1CCCCC1 (stereo unspecified)
scaled lipid accumulation score [3]: ≤ -0.009 (inactive) | scaled lipid accumulation score [1]: 0.209 (inactive)

Cc1ccc(Nc2c(F)cccc2Cl)c(CC(=O)O)c1 [Lumiracoxib]
scaled lipid accumulation score [3]: ≤ 0 (inactive) | scaled lipid accumulation score [1]: 0.025 (inactive)

Cc1ccc(Nc2c(F)cccc2Cl)c(CC(=O)O)c1
scaled lipid accumulation score [1]: ≤ 0 (inactive)

CCCCC[C@H](O)/C=C/[C@@H]1c2cc(CCCCC(=O)O)n(-c3ccccc3)c2C[C@H]1O [Piriprost (potassium salt)]
scaled lipid accumulation score [2]: ≤ 0 (inactive)

O=c1c2ccccc2nc2n1CCc1c-2[nH]c2ccccc12 [Rutaecarpine] [listing 1 of 2 here]
scaled lipid accumulation score [1]: 0.975 (active)

CN1CCc2ccccc2Cc2[nH]c3ccccc3c2CC1
scaled lipid accumulation score [1]: 0.244 (inactive)

O=c1c2ccccc2nc2n1CCc1c-2[nH]c2ccccc12 [Rutaecarpine] [listing 2 of 2 here]
scaled lipid accumulation score [3]: ≤ 0 (inactive) | scaled lipid accumulation score [1]: 0.58 (inactive)

CCC(CC)(NC(=O)C(C)C)C(=O)N[C@@H](CCCN=C(N)N)C(=O)NC1(C(=O)NC(c2ccc(F)cc2)c2ccc(F)cc2)CCCC1
scaled lipid accumulation score [3]: ≤ -0.009 (inactive) | scaled lipid accumulation score [1]: ≤ 0 (inactive)

Source: the supplement of paper PMC9135407
